Records with an inconclusive call do not appear. The source made the active and inactive calls. Unless noted, calls follow the shape of the dose curve; as a rule, active = well fitted curve in the direction sought with a large enough effect in the repeat runs; inconclusive = weak or mixed curves; inactive = no such curve, though single readings can be large; an effect the other way counts as inactive or inconclusive.
Tests used:
[1] = qHTS assay to identify small molecule antagonists of the estrogen receptor beta (ER-beta) signaling pathway - cell viability counter screen (AID 1259382);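 also: HEK293T cells carrying ER-beta-UAS-bla reporter stimulated with estradiol; series mostly up to about 92 µM; nearly all actives have a fitted effect of over 55% in size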
How it was run: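 ER-beta-UAS-bla HEK293T cells in 2% charcoal-stripped FBS medium, treated with compound plus 1 nM 17-beta-estradiol for 16 h at 37C. Viability read by CellTiter-Glo luminescence after 30 min at room temperature in the same wells.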

[2] = target: Estrogen receptor (Homo sapiens) (UniProt P03372); test: qHTS assay to identify small molecule agonists of the estrogen receptor alpha (ER-alpha) signaling pathway in the presence of an antagonist (AID 1259383; calls by dose curve; also: top concentration of the series differs between compounds; nearly all actives have a fitted effect of over 15% in size)
How it was run: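 VM7Luc4E2 cells express endogenous full-length ER-alpha with an ERE-luciferase reporter and were hormone-deprived for 5 days. Compounds at 15 concentrations were added with 10.0nM ICI-182,780 for 22hr at 37C. Luminescence was read with ONE-Glo.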

[3] = target: Thyrotropin receptor (Homo sapiens) (UniProt P16473); test: qHTS assay to identify small molecule antagonists of the thyroid stimulating hormone receptor (TSHR) signaling pathway (AID 1259385; calls by dose curve; also: nearly all actives have a fitted effect of over 20% in size)
How it was run: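 TSHR-HEK293 cells (800/well) plated 18 h, then compounds with Ro20-1724 and TSH at 1.5 ng/mL final, 30 min at room temperature. cAMP quantified by HTRF (cAMP-d2/anti-cAMP-cryptate, 1 h); 15 concentrations in triplicate.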

[4] = qHTS assay to identify small molecule agonists of the estrogen receptor alpha (ER-alpha) signaling pathway in the presence of an antagonist - cell viability counter screen (AID 1259386);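 also: series mostly up to about 92 µM; cells exposed to compounds for 22 h at 37 °C before the viability read; nearly all actives have a fitted effect of over 30% in size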
How it was run: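 Cell viability in VM7Luc4E2 cells (endogenous full-length ER-alpha) measured by CellTiter-Fluor fluorescence in the same wells as the luciferase screen. Cells pre-cultured 5 days in charcoal-stripped serum, then treated 22 h with compounds at 15 concentrations plus 10.0nM ICI-182,780.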

[5] = target: Progesterone receptor (Homo sapiens) (UniProt P06401); test: qHTS assay to identify small molecule agonists of the progesterone receptor (PR) signaling pathway (AID 1346784; calls by dose curve; also: nearly all actives have a fitted effect of over 30% in size)
How it was run: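 PR-UAS-bla HEK 293T cells (beta-lactamase reporter under UAS) in 2% charcoal-stripped FBS, dosed with 23 nL compound after 6 hr, incubated 16hr at 37C. LiveBLAzer B/G FRET substrate added, fluorescence read after 2 hours.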

[6] = target: Progesterone receptor (Homo sapiens) (UniProt P06401); test: qHTS assay to identify small molecule antagonists of the progesterone receptor (PR) signaling pathway (AID 1346795; active = well fitted inhibition curve with a large enough effect in the signal ratio in the repeat runs, not every such curve was filed as active; the % refers to the signal ratio)
How it was run: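 PR-UAS-bla HEK293T cells with beta-lactamase reporter under UAS control, in 2% charcoal-stripped FBS, treated with compounds plus 1 nM promegestone (R5020, final) for 16 hr at 37C. Read-out: FRET beta-lactamase substrate fluorescence after 2 hr at room temperature.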

[7] = qHTS assay to identify small molecule antagonists of the progesterone receptor (PR) signaling pathway - cell viability counter screen (AID 1346798); also: series mostly up to about 92 µM; nearly all actives have a fitted effect of over 50% in size
How it was run: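 PR-UAS-bla HEK293T cells, 3,000/well in 2% charcoal-stripped FBS medium, dosed with compounds plus R5020 agonist and incubated 16 h at 37C. Viability then measured in the same wells by CellTiter-Glo luminescence after 30 min at RT.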

[8] = qHTS assay to identify small molecule agonists of the progesterone receptor (PR) signaling pathway - cell viability counter screen (AID 1346799; calls by dose curve; also: nearly all actives have a fitted effect of over 45% in size)
How it was run: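 Counter screen in the PR-UAS-bla HEK293T wells (2% charcoal-stripped FBS, 16 h compound exposure at 37 C) after the bla read. CellTiter-Glo added, 30 min at room temperature, luminescence read as cell viability.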

[9] = qHTS assay to identify small molecule antagonists of the TGF-beta/Smad signaling pathway - cell viability counter screen (AID 1346824); also: nearly all actives have a fitted effect of over 50% in size
How it was run: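 SBE-bla HEK 293T cells, incubated overnight, then compound plus 0.25 ng/mL TGF-beta1 (stock added) for 5 hr at 37 C. Viability was read in the same wells by CellTiter-Glo luminescence after 30 min at room temperature.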

[10] = qHTS assay to identify small molecule agonists of the TGF-beta/Smad signaling pathway - cell viability counter screen (AID 1346829); also: top concentration of the series differs between compounds; nearly all actives have a fitted effect of over 45% in size
How it was run: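 Cytotoxicity counter screen: CellTiter-Glo luminescence (30 min, room temperature) measured in the SBE-bla HEK 293T reporter wells after 5 hr compound treatment at 37 C and the 2 hr substrate step.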

[11] = qHTS assay to identify small molecule agonists of the TGF-beta/Smad signaling pathway (AID 1346859; active = well fitted activation curve with a large enough effect in the signal ratio in the repeat runs, not every such curve was filed as active; the % refers to the signal ratio; also: series mostly up to about 77 µM)
How it was run: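 SBE-bla HEK293T cells plated overnight, then compound exposure for 5 h at 37 C. Beta-lactamase reporter read with LiveBLAzer B/G FRET substrate after 2 h at room temperature, fluorescence at 405 nm excitation, 460/530 nm emission.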

[12] = target: Thyrotropin-releasing hormone receptor (Homo sapiens) (UniProt P34981); test: qHTS assay to identify small molecule antagonists of the thyrotropin-releasing hormone receptor (TRHR) signaling pathway (AID 1346877; active = well fitted inhibition curve with a large enough effect in the repeat runs, not every such curve was filed as active; also: series mostly up to about 51 µM)
How it was run: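 TRHR-expressing HEK293 cells loaded with calcium dye for 2 h at 37 C; compounds pre-incubated 5 min at room temperature before TRH challenge at 1 nM final. Intracellular calcium fluorescence read kinetically for 3 min; 15 concentrations in triplicate.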

[13] = target: Thyrotropin-releasing hormone receptor (Homo sapiens) (UniProt P34981); test: qHTS assay to identify small molecule agonists of the thyrotropin-releasing hormone receptor (TRHR) signaling pathway (AID 1346891; calls by dose curve; also: series mostly up to about 58 µM)
How it was run: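 HEK293 cells expressing TRHR plated 18 h at 37 C/5% CO2, calcium dye-loaded 2 h at 37 C, then compound added (agonist mode); kinetic calcium fluorescence read 3 min at 1 s intervals; 15 concentrations in triplicate.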

[14] = Human pregnane X receptor (PXR) small molecule agonists, qHTS cell viability counter screen (AID 1346977); also: nearly all actives have a fitted effect of over 50% in size
How it was run: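 PXR-Luc HepG2 cells (2,000/well, 5% charcoal-stripped FBS) preincubated 5 hr, then exposed to compounds 24 hr at 37 C. Viability read in the same wells by CellTiter-Fluor fluorescence, reagent added at 23 hr, 1 hr incubation.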

[15] = Caspase-3/7 induction in HepG2 cells by small molecules, qHTS assay (AID 1346978); also: nearly all actives have a fitted effect of over 15% in size
How it was run: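 Wild-type HepG2 cells, 2,000/well, settled 5 hr at 37 C and 5% CO2, then compound-treated for 17 hr; caspase-3/7 activity read by luminescent Caspase-Glo 3/7 after 30 min at room temperature.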

[16] = Caspase-3/7 induction in CHO-K1 cells by small molecules, qHTS assay (AID 1346980); also: nearly all actives have a fitted effect of over 15% in size
How it was run: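 Wild-type CHO-K1 cells exposed to compounds for 17hr at 37 C, 5% CO2. Caspase-3/7 activity then measured by Caspase-Glo 3/7 luminescence after 30min at room temperature.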

[17] = Caspase-3/7 induction in HepG2 cells by small molecules, qHTS cell viability counter screen (AID 1346981); also: series mostly up to about 92 µM; nearly all actives have a fitted effect of over 30% in size
How it was run: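 Wild-type HepG2 cells, 2,000/well, settled 5 hr at 37 C, 5% CO2 before compound addition. Viability read by CellTiter-Fluor fluorescence, reagent added after 16 hr compound exposure, then 1 hr at 37C, in the same wells as the caspase read.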

[18] = target: Nuclear receptor subfamily 1 group I member 2 (Homo sapiens) (UniProt O75469); test: Human pregnane X receptor (PXR) small molecule agonists, qHTS assay (AID 1346982); also: nearly all actives have a fitted effect of over 35% in size
How it was run: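 PXR-Luc HepG2 reporter cells (CYP3A4-driven luciferase) in 5% charcoal-stripped FBS medium, plated 5 h before compound addition, then treated 24 h at 37C. Luciferase read by ONE-Glo luminescence after 30 min at room temperature.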

[19] = Caspase-3/7 induction in CHO-K1 cells by small molecules, qHTS cell viability counter screen (AID 1346979); also: nearly all actives have a fitted effect of over 35% in size
How it was run: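 Wild-type CHO-K1 cells (1,500/well) treated with compound after 5 h plating; after 16 h at 37C, viability read as CellTiter-Fluor fluorescence following 1 h reagent incubation, in the same wells as the caspase read.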

[20] = qHTS assay to identify small molecule agonists or antagonists of the thyroid stimulating hormone receptor (TSHR) signaling pathway - wild type cell line counter screen (AID 1259384; calls by dose curve)
How it was run: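 Wild-type Hek293 cells, 800/well, 18 h at 37C, then compound with Ro20-1724 for 30 min RT. cAMP by HTRF (cAMP-d2/anti-cAMP cryptate), 1 h RT, fluorescence read. 15 concentrations, triplicates.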

Measured: Potency

Thyrotropin-releasing hormone receptor (Homo sapiens), sequence (P34981 whole entry, looked up): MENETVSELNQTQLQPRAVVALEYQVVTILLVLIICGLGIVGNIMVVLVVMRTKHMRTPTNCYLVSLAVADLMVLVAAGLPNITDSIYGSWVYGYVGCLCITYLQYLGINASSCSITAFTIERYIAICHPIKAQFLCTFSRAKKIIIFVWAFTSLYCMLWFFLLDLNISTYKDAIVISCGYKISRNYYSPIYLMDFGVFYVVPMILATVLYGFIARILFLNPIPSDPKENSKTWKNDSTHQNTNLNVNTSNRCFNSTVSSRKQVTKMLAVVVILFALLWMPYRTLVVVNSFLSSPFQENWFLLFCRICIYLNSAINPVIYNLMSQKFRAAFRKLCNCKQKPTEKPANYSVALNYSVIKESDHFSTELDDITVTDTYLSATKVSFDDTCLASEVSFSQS
Nuclear receptor subfamily 1 group I member 2 (Homo sapiens), sequence (O75469 whole entry, looked up): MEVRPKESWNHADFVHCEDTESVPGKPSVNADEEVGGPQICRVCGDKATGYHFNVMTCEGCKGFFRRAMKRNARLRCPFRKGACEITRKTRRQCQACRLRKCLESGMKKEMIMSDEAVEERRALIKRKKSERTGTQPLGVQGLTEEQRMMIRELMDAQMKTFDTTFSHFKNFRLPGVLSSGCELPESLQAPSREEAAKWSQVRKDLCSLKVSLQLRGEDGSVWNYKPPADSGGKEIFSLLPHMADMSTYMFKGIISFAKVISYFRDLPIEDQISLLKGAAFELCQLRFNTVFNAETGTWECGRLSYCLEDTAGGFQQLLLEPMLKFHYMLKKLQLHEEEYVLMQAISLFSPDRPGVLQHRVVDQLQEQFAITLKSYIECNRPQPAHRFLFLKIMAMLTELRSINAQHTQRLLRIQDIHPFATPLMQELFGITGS
Estrogen receptor (Homo sapiens), sequence (P03372 whole entry, looked up): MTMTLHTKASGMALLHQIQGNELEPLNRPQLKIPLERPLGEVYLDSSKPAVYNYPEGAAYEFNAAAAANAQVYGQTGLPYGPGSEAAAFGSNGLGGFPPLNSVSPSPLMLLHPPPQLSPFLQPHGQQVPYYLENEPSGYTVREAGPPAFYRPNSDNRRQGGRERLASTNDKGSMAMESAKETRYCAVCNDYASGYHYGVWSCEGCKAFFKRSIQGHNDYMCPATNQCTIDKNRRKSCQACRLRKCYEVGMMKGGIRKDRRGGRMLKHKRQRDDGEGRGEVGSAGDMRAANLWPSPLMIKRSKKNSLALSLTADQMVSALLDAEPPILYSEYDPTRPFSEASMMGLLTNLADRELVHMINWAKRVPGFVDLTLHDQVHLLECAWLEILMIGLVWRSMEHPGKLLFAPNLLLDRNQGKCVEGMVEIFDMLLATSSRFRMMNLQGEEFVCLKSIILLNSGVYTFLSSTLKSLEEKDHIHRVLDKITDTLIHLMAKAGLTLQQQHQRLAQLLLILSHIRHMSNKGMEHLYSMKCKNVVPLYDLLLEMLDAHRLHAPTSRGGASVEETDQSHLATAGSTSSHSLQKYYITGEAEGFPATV
Thyrotropin receptor (Homo sapiens), sequence (P16473 whole entry, looked up): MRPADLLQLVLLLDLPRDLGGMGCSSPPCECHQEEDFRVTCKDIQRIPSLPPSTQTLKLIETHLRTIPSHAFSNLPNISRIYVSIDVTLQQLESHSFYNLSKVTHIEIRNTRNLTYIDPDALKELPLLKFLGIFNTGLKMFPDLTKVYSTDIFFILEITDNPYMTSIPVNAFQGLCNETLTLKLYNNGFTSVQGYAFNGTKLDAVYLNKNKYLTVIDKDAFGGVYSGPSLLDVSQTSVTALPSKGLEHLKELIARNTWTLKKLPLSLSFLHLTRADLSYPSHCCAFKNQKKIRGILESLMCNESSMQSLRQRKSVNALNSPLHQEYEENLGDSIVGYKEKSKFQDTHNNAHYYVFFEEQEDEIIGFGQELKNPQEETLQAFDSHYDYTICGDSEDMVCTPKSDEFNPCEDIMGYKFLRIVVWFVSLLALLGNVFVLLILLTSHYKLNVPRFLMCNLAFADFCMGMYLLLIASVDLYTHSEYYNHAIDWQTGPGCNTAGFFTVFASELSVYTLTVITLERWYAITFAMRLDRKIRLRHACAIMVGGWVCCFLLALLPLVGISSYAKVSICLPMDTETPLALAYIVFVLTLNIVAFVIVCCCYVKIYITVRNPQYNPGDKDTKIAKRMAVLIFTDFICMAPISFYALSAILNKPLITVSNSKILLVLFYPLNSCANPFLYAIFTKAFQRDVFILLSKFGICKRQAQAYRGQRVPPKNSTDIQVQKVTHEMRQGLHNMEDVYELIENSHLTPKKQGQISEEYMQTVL
Progesterone receptor (Homo sapiens), sequence (P06401 whole entry, looked up): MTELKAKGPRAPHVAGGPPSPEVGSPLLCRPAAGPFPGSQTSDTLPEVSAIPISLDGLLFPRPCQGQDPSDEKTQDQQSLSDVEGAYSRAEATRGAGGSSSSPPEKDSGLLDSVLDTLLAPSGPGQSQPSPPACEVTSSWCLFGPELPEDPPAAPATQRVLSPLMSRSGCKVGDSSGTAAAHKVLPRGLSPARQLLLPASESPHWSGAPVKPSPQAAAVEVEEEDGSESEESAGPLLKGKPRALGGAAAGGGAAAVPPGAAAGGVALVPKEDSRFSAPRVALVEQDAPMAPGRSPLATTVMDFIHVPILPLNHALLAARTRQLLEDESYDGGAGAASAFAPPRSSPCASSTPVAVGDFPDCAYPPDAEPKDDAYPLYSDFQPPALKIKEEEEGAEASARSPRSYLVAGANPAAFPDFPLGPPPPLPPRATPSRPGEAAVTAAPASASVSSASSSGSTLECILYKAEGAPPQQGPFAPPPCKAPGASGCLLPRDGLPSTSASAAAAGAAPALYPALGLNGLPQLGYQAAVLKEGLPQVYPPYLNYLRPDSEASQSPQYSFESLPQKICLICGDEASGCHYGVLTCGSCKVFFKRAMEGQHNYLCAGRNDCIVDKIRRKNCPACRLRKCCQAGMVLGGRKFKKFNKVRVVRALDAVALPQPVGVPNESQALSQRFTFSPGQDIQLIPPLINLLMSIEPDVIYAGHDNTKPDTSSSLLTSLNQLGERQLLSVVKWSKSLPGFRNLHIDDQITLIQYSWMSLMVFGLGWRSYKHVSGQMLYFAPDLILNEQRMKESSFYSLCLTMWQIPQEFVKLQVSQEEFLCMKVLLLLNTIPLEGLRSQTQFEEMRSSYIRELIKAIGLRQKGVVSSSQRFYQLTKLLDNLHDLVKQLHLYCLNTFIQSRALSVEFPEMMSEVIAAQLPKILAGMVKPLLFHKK

COCCCOc1cc(C[C@@H](C[C@H](N)[C@@H](O)C[C@H](C(=O)NCC(C)(C)C(N)=O)C(C)C)C(C)C)ccc1OC
inactive: [1] | [2] | [3] | [4] | [5] | [6] | [7] | [8] | [9] | [10] | [11] | [12] | [13] | [14] | [15] | [16] | [17] | [18]

CCCCCCCCCCCCCCBr
inactive: [1] | [2] | [3] | [4] | [5] | [6] | [7] | [9] | [10] | [11] | [12] | [13] | [14] | [15] | [19] | [16] | [17] | [18]

CCCCCCC(O)CO (stereo not drawn)
inactive: [1] | [2] | [4] | [5] | [6] | [7] | [8] | [9] | [11] | [12] | [13] | [14] | [15] | [19] | [16] | [17] | [18]

CCOC(=O)COc1ccc2c(C)c(CCN(CC)CC)c(=O)oc2c1Cl
inactive: [1] | [2] | [4] | [5] | [6] | [8] | [9] | [12] | [14] | [15] | [19] | [16] | [17] | [18]

CC(O)CCCCn1c(=O)c2c(ncn2C)n(C)c1=O (stereo not drawn)
inactive: [1] | [2] | [3] | [4] | [5] | [7] | [8] | [9] | [10] | [11] | [14] | [15] | [19] | [16] | [17] | [18]

O=S(=O)(O)c1ccc(Cl)cc1
inactive: [1] | [2] | [4] | [5] | [6] | [7] | [8] | [9] | [11] | [12] | [13] | [14] | [15] | [16] | [17] | [18]

CC1=C(O)C(=O)CO1
inactive: [1] | [2] | [4] | [5] | [6] | [7] | [9] | [10] | [11] | [12] | [13] | [14] | [15] | [19] | [16] | [17]

CC(C)(C)OC(=O)c1ccccc1C(=O)O
inactive: [1] | [2] | [3] | [5] | [6] | [8] | [9] | [10] | [11] | [12] | [14] | [15] | [19] | [16] | [17] | [18]

CCOC(=O)CC
inactive: [1] | [2] | [3] | [5] | [6] | [8] | [9] | [10] | [11] | [14] | [15] | [19] | [16] | [17] | [18]

CN1CCN(C(=O)C2CCCCC2)CC1
inactive: [1] | [20] | [3] | [4] | [5] | [6] | [7] | [9] | [10] | [11] | [12] | [13] | [14] | [15] | [19] | [16] | [17] | [18]

CCCCc1ccc(Cl)cc1
inactive: [1] | [20] | [3] | [4] | [5] | [6] | [7] | [8] | [9] | [11] | [12] | [13] | [14] | [15] | [19] | [16] | [18]

CC(C)C(C)C
inactive: [1] | [20] | [3] | [4] | [5] | [6] | [7] | [8] | [9] | [10] | [11] | [14] | [15] | [16] | [17]

BrCCOc1ccccc1
inactive: [1] | [2] | [5] | [6] | [8] | [9] | [10] | [11] | [12] | [14] | [15] | [19] | [16] | [17] | [18]

C=CCN(CC=C)CC=C
inactive: [1] | [20] | [3] | [4] | [5] | [6] | [7] | [8] | [9] | [10] | [11] | [12] | [13] | [14] | [15] | [16] | [17] | [18]

CC12CCCC=C1C(=O)OC2=O (stereo not drawn)
inactive: [1] | [20] | [3] | [4] | [5] | [6] | [7] | [8] | [9] | [10] | [11] | [12] | [13] | [14] | [15] | [19] | [16] | [17] | [18]

Source: PubChem BioAssay (Tox21)
